Assay in all cases: Cytotoxic Profiling of Annotated Libraries Using Quantitative High-Throughput Screening (AID 1296008); also: nearly all actives have a fitted effect of over 60% in size
Holding throughout (conditions): Five cell lines viability, CellTiter-Glo ATP luminescence, 48-72 h; max response: stronger effect = lower value

Assay [1] has as its system CRL-7250. The method, boiled down: (§1)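 Compounds were pin-transferred onto cells and incubated 48 or 72 hr at 37 degree Celsius, 95% humidity. CellTiter-Glo was added, plates sat 10 min at room temperature, then ATP-coupled luminescence was imaged as the viability read-out.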
The test system of assay [2] is HEK293. In a few lines: as §1
Assay [3] deals with HaCat. The method, boiled down: as §1
Assay [4] deals with KB-3-1. The method, boiled down:
as §1

Assay [5] deals with NIH3T3. In a few lines:
as §1

Records with an inconclusive call do not appear. Unmarked numbers belong to inactive results. Active and inactive are the calls of the source. Calls follow the shape of the dose curve; as a rule, active = well fitted inhibition curve with a large enough effect; inconclusive = small, poorly fitted or top-dose-only effect; inactive = flat fitted curve, though single readings scatter.
% is scaled to controls: 0 for no effect and ±100 for the full control effect; potency is read from the fitted curve at half-maximal effect.

Consider `C/C=C/C=C/C=C/C(=O)O[C@@H]1C=C(CO)[C@](O)(CO)[C@@]2(C)CCCC(C)(C)[C@H]12`, for which the max response in assay [1] was -5.67%; in assay [3], -1.12%. Also, the Potency in assay [2] was 12.8 µM (active). Besides, the compound was classed as inactive in assay [4] and in assay [5].
Consider `COC1OC(O)C2(CCC3(O2)C(C)CC2OC(=O)C4(C)CCCC3(C)C24)C1O` (stereo not given), for which the outcome in assay [1] and in assay [3] was inactive. Moreover, the values for the max response in assay [2], in assay [4] and in assay [5] were -1.02%, -1.51% and 1.38%, respectively.
For the compound `CCCC(C(=O)O)c1c(C)nc2ccc(Cl)cc2c1-c1ccccc1` (stereo not given), the max response in assay [1] is 3.26%; in assay [2], -5.83%; in assay [4], 2.25%; in assay [5], 1.27%. The result in assay [3] was inactive.
Take `C/C(CO)=C1/CCC23COC(C2)C(O)(C(=O)O)CCC13` (stereo not given): the max response in assay [1] is 1.3%; in assay [3], 0.569%; in assay [4], 2.82%; in assay [5] it was -0.495%. Moreover, the call in assay [2] was inactive.
With `Cc1occc(=O)c1O[C@@H]1O[C@H](CO[C@@H]2OC[C@](O)(CO)[C@H]2O)[C@@H](O)[C@H](O)[C@H]1O`, the compound was called inactive in assay [1], in assay [3] and in assay [4]. For the same compound, the max response in assay [2] was 0.165%; in assay [5], 1.4%.
Regarding `C=C1C(OC(C)=O)C(=O)C2C(C)(C)C(O)CCC2(C)C1CC(OC(C)=O)/C(C)=C/COC(C)=O` (stereo not given), the max response is -6.92% in assay [1], -10.7% in assay [2], 5.46% in assay [4] and -4.73% in assay [5]. In addition, in assay [3], the compound was called inactive.
In the case of `COC1OC(OC)C(O)(CCC2(C)C(C)CCC3(C)C2CC(O)C(O)C32CO2)C1O` (stereo not given), the max response was -2.11% in assay [1], 1.57% in assay [2] and 5.15% in assay [4]. The call in assay [3] and in assay [5] was inactive.
As for `COC(=O)C1C(O)CCC2CN3CCc4c([nH]c5ccccc45)C3CC21` (stereo not given), the max response in assay [1] was 2.68%; in assay [3], -7.68%; in assay [4], 9.41%; in assay [5] it was -7.25%. In addition, the result in assay [2] was inactive.
Consider `COc1c2cc(c(O[C@@H]3O[C@H](CO)[C@@H](O)[C@H](O)[C@H]3O)c1OC)CCCCC(O)CCc1ccc(O)c-2c1` (stereo not given in full), for which the max response in assay [1] is 0.579%; in assay [2], -2.25%; in assay [5], 1.47%. Besides, the outcome in assay [3] and in assay [4] was inactive.
`CC(C)C1CCC(CO)=CC1/C=C(\CO)C(=O)OCC1(O)CCC(C(C)C)C2C=C(C(=O)O)COC(=O)C21` (stereo not given): the call in assay [1], in assay [2] and in assay [4] was inactive. The max response is -2.47% in assay [3] and -0.853% in assay [5].
Take `CC1=C[C@H]2[C@@H](CC1=O)[C@H](C)C[C@H](O)[C@H]2C(C)C`: the max response was -22.7% in assay [1], -24.5% in assay [2], -6.12% in assay [4] and -7.42% in assay [5]. The result in assay [3] was inactive.
In the case of `COC(=O)CCC1(C)C(C(C)(C)O)C(O)CC2(C)Oc3c(C)c4c(c(OC)c3CC21)C(=O)OC4` (stereo not given), the max response in assay [1] is -9.47%; in assay [3] it was -0.542%; in assay [4] it was 5%; in assay [5], -1.25%. Also, the compound was called inactive in assay [2].
`CC1(C)C2CC[C@]3(C)C(C(=O)C=C4[C@H]5C[C@@](C)(C(=O)O)CC[C@]5(C)CC[C@]43C)[C@@]2(C)CC[C@@H]1O` (stereo not given in full): the compound was classed as inactive in assay [1], in assay [3] and in assay [4]. In addition, the max response is -0.352% in assay [2] and 2.21% in assay [5].
Take `CC1=C2C(=O)C=C(CO[C@@H]3O[C@H](CO)[C@@H](O)[C@H](O)[C@H]3O)[C@@H]2[C@H]2OC(=O)[C@H](C)[C@@H]2[C@@H](O)C1`: the result in assay [1] and in assay [5] was inactive. Further, the figures for the max response in assay [2], in assay [3] and in assay [4] were -50.9%, 0.75% and 2.15%, respectively.
On to `COc1cc2c(cc1O)C(c1ccc(O)cc1)C(C)C(C)C2` (stereo not given), for which the max response was -22.8% in assay [1], -21.2% in assay [2], -7.89% in assay [4] and -6.55% in assay [5]. Besides, the compound was classed as inactive in assay [3].
`CC(C)=CCC/C(C)=C/CO[C@@H]1O[C@H](CO[C@@H]2OC[C@](O)(CO)[C@H]2O)[C@@H](O)[C@H](O)[C@H]1O`: the figures for the max response in assay [1] and in assay [2] were 2.57% and -12.6%, respectively. Also, the result in assay [3], in assay [4] and in assay [5] was inactive.
`CC1=CC2=C(C)C(=O)[C@](C)(O)[C@H](O)C2=CO1`: the max response was -8.59% in assay [1], 3.6% in assay [2], 6.84% in assay [4] and -3.34% in assay [5]. In addition, in assay [3], the call was inactive.
For the compound `C=C1CC[C@H]2[C@@](C)(CCC(OC3OC(CO)C(O)C(O)C3O)[C@@]2(C)CO)C1C(=O)CC1=CCOC1=O` (stereo not given in full), the result in assay [1], in assay [3], in assay [4] and in assay [5] was inactive. Besides, the max response in assay [2] is -9.97%.
